In ChEMBL document CHEMBL3988442, “University of Dundee, Small-Polar-MMV Screening Library” (2021):

Each molecule was assayed against T1, Aspartate--tRNA(Asp/Asn) ligase (Mycobacterium tuberculosis (strain ATCC 25618 / H37Rv)) (UniProt P9WFW3) (assay: Assay for Asp RNA synthetase-1 from Mycobacterium tuberculosis). Settings: 30 µM.
T1 sequence (whole entry): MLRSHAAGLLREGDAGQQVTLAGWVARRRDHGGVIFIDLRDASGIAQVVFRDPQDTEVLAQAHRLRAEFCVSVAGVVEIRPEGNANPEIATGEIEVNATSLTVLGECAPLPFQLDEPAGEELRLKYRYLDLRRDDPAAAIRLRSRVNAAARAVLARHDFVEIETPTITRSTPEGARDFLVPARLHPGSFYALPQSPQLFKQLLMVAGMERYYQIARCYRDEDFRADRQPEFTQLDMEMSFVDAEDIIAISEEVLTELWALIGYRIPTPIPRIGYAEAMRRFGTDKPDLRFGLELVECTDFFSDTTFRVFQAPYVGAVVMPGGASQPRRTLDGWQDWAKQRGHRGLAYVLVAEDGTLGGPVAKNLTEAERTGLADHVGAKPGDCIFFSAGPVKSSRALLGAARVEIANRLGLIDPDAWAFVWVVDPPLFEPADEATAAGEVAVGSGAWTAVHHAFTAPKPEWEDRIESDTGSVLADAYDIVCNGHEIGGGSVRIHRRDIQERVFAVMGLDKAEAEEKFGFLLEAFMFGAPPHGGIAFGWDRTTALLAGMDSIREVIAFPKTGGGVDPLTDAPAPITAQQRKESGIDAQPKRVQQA
Assay type: functional
Set-up: scale not given: in the data most compounds retested in dose-response had high values

SMILES | Percent Effect
O=C(c1cccc(F)c1)N1CCN2C[C@H](OCc3cccnc3)C[C@H]2C1 | -1.22%
CCC(=O)N1CCC(c2nc3ccc(NC(C)C)cn3n2)CC1 | -3.11%
CN(C)c1nccc(N2CCO[C@H]3CN(CC4CCOCC4)C[C@H]32)n1 | -1.41%
CC(C(=O)N1CCN(c2ccccc2Cl)CC1)n1cncn1 (stereo not given) | -1.38%
c1ccc(OCc2nnc3n2CCN(CC2CCOCC2)C3)nc1 | 10.1%
CCc1nc(NCCCOC)c2c(n1)c(C)nn2C | -8.39%
CCc1nc(C)c(C(=O)NCCNc2ncccn2)s1 | 0.562%
Cc1nc2ccccc2c(=O)n1CCC(=O)N1CCNC(=O)C1 | -5.81%
CC(C)CN1CCC2(CCN(Cc3ccoc3)CC2)C1=O | 6.3%
CCn1nc(-c2ccccc2F)ccc1=O | 0.691%
Cn1ccnc1CNC(=O)N1CCCC(Cc2nccn2C)C1 (stereo not given) | 0.605%
COc1cccc(CN2CCCC(Nc3cccc(F)c3)C2)c1O (stereo not given) | -1.31%
CC1c2ncc(Cn3cncn3)n2CCN1C(=O)C1CCOCC1 (stereo not given) | 3.23%
CC(C)c1nn(C)c(Cl)c1CNC1CCOc2ccccc21 (stereo not given) | 1.57%
CN1CCCC1CNC(=O)c1nnn(-c2ccc(F)cc2)c1C1CC1 (stereo not given) | 3.7%
CCOc1cccc2c1OCC(C(=O)NS(=O)(=O)Cc1ccccc1)=C2 | -0.211%
Cc1nc(-c2ccsc2)ccc1C(=O)O | -0.501%
Cc1cnc(CN2CCOC(CNc3cccnn3)C2)cn1 (stereo not given) | -2.97%
CCc1cc(O)nc(C2CCCN2C(=O)c2cc(C)no2)n1 (stereo not given) | 7.1%
c1cnn(Cc2nnc3n2CCCN(CC2CCOCC2)C3)c1 | 2.52%

SMILES | Percent Effect
CNC(=O)c1ccc(C2CN(C(=O)c3cncs3)CCO2)nc1 (stereo not given) | 3.26%
O=C(NCc1cncc2c1CCN(Cc1cccs1)C2)C1CC1 | 7.52%
O=C(C1CCOC1)N1CC[C@@H](O)[C@@H]1Cc1ccccc1 (stereo not given in full) | -2.71%
O=C1COc2ccc(C(=O)NS(=O)(=O)c3ccc(F)cc3F)cc2N1 | 0.0843%
Cn1cc(C[C@H]2[C@H](O)CCN2CC2CC2)cn1 | -0.168%
CN1CCCn2c(nc(CNC(=O)c3ccsc3)cc2=O)C1 | 4.62%
O=C(Cc1cn2ccsc2n1)N1CCCC(n2cncn2)C1 (stereo not given) | -0.0111%
CC(C)n1c(=O)nc2n1C(=O)N(c1ccc(F)cc1)C2 | 2.49%
CC(C)Nc1ccc2nc(C3CCN(C(C)C)CC3)nn2c1 | -0.549%
CC(=O)N1CC(=O)N(c2ccccc2)CC12CCN(Cc1cccs1)C2 (stereo not given) | 2.3%
CCC(=O)N1CCN(C(=O)CCn2cccn2)CC1 | -2.56%
OCC1CCCN1c1cc(N2CCC(OC3CCCC3)CC2)ncn1 (stereo not given) | -1.79%
N#Cc1ccc(C(=O)N2CCC3(CC2)C(=O)Nc2ccccc23)cn1 | 6.62%
COc1ccccc1CC(=O)N1CCC(NCc2cc[nH]c2)CC1 | -2.74%
N#Cc1ccc(OCCN2CCc3c(ncn3C3CC3)C2)cc1 | 1.24%
CN(CC1CCCCO1)C(=O)c1ccnc(OC2CCC2)c1 (stereo not given) | -2.11%
Nc1cc(CCCNC(=O)NC2CC2)nn1-c1ccccc1 | -4.03%
Cc1cc(C)n(CC2CCCN2C(=O)Cc2c(C)noc2C)n1 (stereo not given) | 7.79%
COc1c(C2CCCN2C(=O)Cc2c(C)noc2C)c(C)nn1C (stereo not given) | -3.25%
CCOc1cccc(NS(=O)(=O)c2cc(C)c(C(=O)O)s2)c1 | 1.62%
